Experimental data as given in PubChem BioAssay AID1159580 (chemical genetic matrix, 2015).
“And” between values parts separate entries of the source, which are not always exact repeats. Identical values can stand only once. In all, about 5,500 compounds went through this assay and about 2,000 (36%) were called active. About 18% were inconclusive and are not listed. Cut-off read from the data, not from the text of the source: active = normalized growth mostly below about 0.91 (no sharp cut-off); inconclusive = no clear call, values can overlap the other calls; inactive = mostly above about 0.92. The list shows a part of the results.

Assay: chemical genetic growth profiling, strain panel (AID 1159580);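 note: tested at 20 µM; growth read once vehicle control cultures reached saturation at 30 °C; 1 = growth at the plate median or of vehicle wells; lower values mean less growth of the strain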
Conditions: S. cerevisiae deletion strains, growth OD
[1] = locus YAL013W, strain DEP1, stronger effect = lower value
[2] = locus YAL040C, strain CLN3, stronger effect = lower value
[3] = locus YCL061C, strain MRC1 (second series), stronger effect = lower value
[4] = locus YDR150W, strain NUM1, stronger effect = lower value
[5] = locus YDR363W, strain ESC2, stronger effect = lower value
[6] = locus YER002W, strain NOP16, stronger effect = lower value
[7] = locus YGR078C, strain PAC10, stronger effect = lower value
[8] = locus YJR075W, strain HOC1, stronger effect = lower value
[9] = locus YMR263W, strain SAP30, stronger effect = lower value
[10] = locus YNL128W, strain TEP1, stronger effect = lower value
[11] = locus YNL175C, strain NOP13, stronger effect = lower value
[12] = locus YNL197C, strain WHI3, stronger effect = lower value
[13] = locus YNL224C, strain SQS1, stronger effect = lower value
[14] = locus YOR083W, strain WHI5 (second series), stronger effect = lower value
[15] = locus YPL055C, strain LGE1, stronger effect = lower value
[16] = locus YPL241C, strain CIN2, stronger effect = lower value
[17] = locus YGR229C, strain SMI1, stronger effect = lower value
[18] = locus YMR307W, strain GAS1, stronger effect = lower value

Measured: normalized growth

CS(=N)(=O)CC[C@H](N)C(=O)O (some centres undefined)
inactive: [1] 0.995 | [2] 0.993 | [3] 0.997 | [4] 1.02 | [5] 0.962 | [6] 1 | [7] 0.969 | [8] 1.01 | [9] 1.01 | [10] 0.991 | [11] 0.989 | [12] 0.983 | [13] 0.999 | [14] 0.989 | [15] 1 | [16] 1

N[C@@H](Cc1ccc(O)c(I)c1)C(=O)O
inactive: [1] 0.997 | [2] 0.991 | [3] 1 | [5] 1.01 | [6] 1.02 | [7] 1.01 | [17] 1.01 | [8] 0.991 | [18] 0.992 | locus YNL153C, strain GIM3, stronger effect = lower value 1 | [11] 1 | [12] 0.997 | [13] 1.01 | [14] 1.02 | [15] 0.979 | [16] 0.993

NC(Cc1ccc(F)cc1)C(=O)O (centres undefined)
inactive: [1] 1.01 | locus YAL021C, strain ccr4, stronger effect = lower value 0.987 | locus YAL026C, strain drs2, stronger effect = lower value 1.03 | locus YAL030W, strain snc1, stronger effect = lower value 1.01 | locus YBL061C, strain skt5, stronger effect = lower value 1.03 | locus YBR009C, strain hhf1, stronger effect = lower value 1.03 | locus YBR021W, strain FUR4, stronger effect = lower value 0.99 | locus YBR023C, strain chs3, stronger effect = lower value 1.01 | locus YBR171W, strain sec66, stronger effect = lower value 1.03 | locus YBR229C, strain ROT2, stronger effect = lower value 1.01 | locus YBR231C, strain swc5, stronger effect = lower value 1.02 | locus YCL011C, strain gbp2, stronger effect = lower value 1.02 | locus YCL016C, strain dcc1, stronger effect = lower value 1.01 | locus YCL029C, strain bik1, stronger effect = lower value 1.03 | locus YCL061C, strain MRC1, stronger effect = lower value 1.01 | locus YCL069W, strain vba3, stronger effect = lower value 1.01 | locus YCR088W, strain abp1, stronger effect = lower value 1.02 | locus YDL005C, strain med2, stronger effect = lower value 1.01 | locus YDL035C, strain GPR1, stronger effect = lower value 1.01 | locus YDL040C, strain nat1, stronger effect = lower value 1 | locus YDL074C, strain BRE1, stronger effect = lower value 1.01 | locus YDL101C, strain DUN1, stronger effect = lower value 1.01 | locus YDL134C, strain PPH21, stronger effect = lower value 1.01 | locus YDL185W, strain tfp1, stronger effect = lower value 1.03 | locus YDL192W, strain arf1, stronger effect = lower value 1.02 | locus YDR001C, strain nth1, stronger effect = lower value 1.01 | locus YDR069C, strain doa4, stronger effect = lower value 1.02 | locus YDR101C, strain arx1, stronger effect = lower value 1.04 | locus YDR137W, strain rgp1, stronger effect = lower value 0.994 | [4] 0.997 | locus YDR159W, strain sac3, stronger effect = lower value 1.02 | locus YDR162C, strain NBP2, stronger effect = lower value 1.02 | locus YDR195W, strain ref2 1.04 | locus YDR297W, strain sur2, stronger effect = lower value 1.02 | locus YDR318W, strain mcm21, stronger effect = lower value 1.02 | locus YDR334W, strain swr1, stronger effect = lower value 1.02 | locus YDR335W, strain msn5, stronger effect = lower value 1.02 | locus YDR388W, stronger effect = lower value 1.03 | locus YDR392W, strain spt3, stronger effect = lower value 0.923 | locus YDR502C, strain sam2, stronger effect = lower value 1.02 | locus YEL003W, strain gim4, stronger effect = lower value 1.02 | locus YEL037C, strain rad23, stronger effect = lower value 1.01 | locus YEL061C, strain CIN8 (second series), stronger effect = lower value 1.02 | locus YEL061C, strain CIN8, stronger effect = lower value 1 | locus YER015W, strain faa2, stronger effect = lower value 1.02 | locus YER016W, strain bim1, stronger effect = lower value 1.02 | locus YER110C, stronger effect = lower value 1.04 | locus YER111C, strain swi4, stronger effect = lower value 1.03 | locus YER155C, strain BEM2 (second series), stronger effect = lower value 1.04 | locus YER155C, strain BEM2, stronger effect = lower value 1 | locus YER167W, strain BCK2, stronger effect = lower value 1 | locus YFR010W, strain ubp6, stronger effect = lower value 1.01 | locus YGL078C, strain dbp3, stronger effect = lower value 1.02 | locus YGL086W, strain mad1, stronger effect = lower value 1 | locus YGL167C, strain pmr1, stronger effect = lower value 1.02 | locus YGL173C, strain kem1, stronger effect = lower value 1.02 | locus YGL227W, strain vid30, stronger effect = lower value 1.02 | locus YGL240W, strain doc1, stronger effect = lower value 1.03 | locus YGL248W, strain PDE1, stronger effect = lower value 1.02 | locus YGL253W, strain hxk2, stronger effect = lower value 1.04 | locus YGR135W, strain pre9, stronger effect = lower value 1.02 | [17] 0.992 | locus YGR252W, strain gcn5, stronger effect = lower value 1.06 | locus YHR013C, strain ard1, stronger effect = lower value 1.01 | locus YHR027C, strain rpn1, stronger effect = lower value 1.01 | locus YHR030C, strain SLT2, stronger effect = lower value 1.01 and 1.02 | locus YHR079C, strain IRE1 (second series), stronger effect = lower value 1.03 | locus YHR079C, strain IRE1, stronger effect = lower value 1.02 | locus YHR094C, strain hxt1, stronger effect = lower value 1.02 | locus YHR129C, strain ARP1, stronger effect = lower value 1.01 | locus YHR142W, strain chs7, stronger effect = lower value 0.996 | locus YHR200W, strain rpn10, stronger effect = lower value 1.02 | locus YIL066C, strain RNR3, stronger effect = lower value 1.01 | locus YIL073C, strain SPO22, stronger effect = lower value 1.09 | locus YIL125W, strain kgd1, stronger effect = lower value 1.02 | locus YIR030C, strain dcg1, stronger effect = lower value 1.02 | locus YJL092W, strain hpr5, stronger effect = lower value 1.02 | locus YJL095W, strain BCK1 (second series), stronger effect = lower value 1.01 | locus YJL095W, strain BCK1, stronger effect = lower value 1.02 and 1.03 | locus YJL115W, strain asf1, stronger effect = lower value 1.01 | locus YJL129C, strain trk1, stronger effect = lower value 1.01 | locus YJL134W, strain LCB3, stronger effect = lower value 1 | locus YJL154C, strain vps35, stronger effect = lower value 1.01 | locus YJL164C, strain tpk1, stronger effect = lower value 0.966 | locus YJL166W, strain qcr8, stronger effect = lower value 1 | locus YJL168C, strain set2, stronger effect = lower value 1.01 | locus YJL187C, strain SWE1 (second series), stronger effect = lower value 1.03 | locus YJL187C, strain SWE1, stronger effect = lower value 1.02 | locus YJR043C, strain POL32, stronger effect = lower value 1 | locus YJR066W, strain TOR1, stronger effect = lower value 1 | [8] 1.01 | locus YKL009W, strain mrt4, stronger effect = lower value 1 | locus YKL068W, stronger effect = lower value 1.01 | locus YKL085W, strain MDH1 (second series), stronger effect = lower value 1.02 | locus YKL085W, strain MDH1, stronger effect = lower value 1.02 | locus YKL160W, strain elf1, stronger effect = lower value 0.99 | locus YKR001C, strain vps1, stronger effect = lower value 1.01 | locus YKR026C, strain gcn3, stronger effect = lower value 1.03 | locus YKR091W, strain srl3, stronger effect = lower value 1.02 | locus YLL001W, strain dnm1, stronger effect = lower value 1 | locus YLL026W, stronger effect = lower value 1.01 | locus YLL041C, strain sdh2, stronger effect = lower value 1.01 | locus YLR027C, strain aat2, stronger effect = lower value 1.01 | locus YLR039C, strain RIC1, stronger effect = lower value 1.04 | locus YLR058C, strain SHM2, stronger effect = lower value 1.02 | locus YLR102C, strain apc9, stronger effect = lower value 1.03 | locus YLR113W, strain HOG1, stronger effect = lower value 1.03 | locus YLR221C, strain rsa3, stronger effect = lower value 0.993 | locus YLR258W, strain gsy2, stronger effect = lower value 1.02 | locus YLR262C, strain YPT6 (second series), stronger effect = lower value 0.997 | locus YLR262C, strain YPT6, stronger effect = lower value 1.06 | locus YLR268W, strain sec22, stronger effect = lower value 1.03 | locus YLR320W, strain mms22, stronger effect = lower value 1.02 | locus YLR330W, strain CHS5, stronger effect = lower value 1.01 | locus YLR342W, strain FKS1 (second series), stronger effect = lower value 0.979 | locus YLR342W, strain FKS1, stronger effect = lower value 1.02 | locus YLR357W, strain rsc2, stronger effect = lower value 1.01 | locus YLR370C, strain arc18, stronger effect = lower value 1.02 | locus YLR371W, strain rom2, stronger effect = lower value 1.02 | locus YLR384C, strain iki3, stronger effect = lower value 1.02 | locus YLR418C, strain cdc73, stronger effect = lower value 1.02 | locus YML016C, strain PPZ1, stronger effect = lower value 1 | locus YML032C, strain rad52, stronger effect = lower value 1.03 | locus YML120C, strain ndi1, stronger effect = lower value 1.01 | locus YML124C, strain tub3, stronger effect = lower value 1.02 | locus YMR058W, strain fet3, stronger effect = lower value 1.02 | locus YMR078C, strain ctf18, stronger effect = lower value 1.04 | locus YMR125W, strain sto1, stronger effect = lower value 1.04 | locus YMR129W, stronger effect = lower value 1.01 | locus YMR205C, strain PFK2, stronger effect = lower value 1.02 | locus YMR223W, strain ubp8, stronger effect = lower value 1.02 | locus YMR231W, strain pep5, stronger effect = lower value 1.02 | [9] 1.01 | [18] 1.05 | locus YNL067W, strain RPL9B, stronger effect = lower value 1.03 | locus YNL071W, strain lat1, stronger effect = lower value 1 | [10] 1.04 | locus YNL183C, strain NPR1, stronger effect = lower value 0.969 | locus YNL209W, strain ssb2, stronger effect = lower value 1.02 | locus YNL233W, strain BNI4, stronger effect = lower value 1.02 | locus YNL248C, strain rpa49, stronger effect = lower value 0.982 | locus YNL250W, strain rad50, stronger effect = lower value 1.02 | locus YNL271C, strain bni1, stronger effect = lower value 1.04 | locus YNL298W, strain CLA4, stronger effect = lower value 1.02 | locus YNL307C, strain MCK1, stronger effect = lower value 1.03 | locus YNL322C, strain KRE1 (second series), stronger effect = lower value 1.01 | locus YNR049C, strain mso1, stronger effect = lower value 1.04 | locus YNR052C, strain pop2, stronger effect = lower value 1.02 | locus YOL012C, strain htz1 1.76 | locus YOL147C, strain pex11, stronger effect = lower value 1.03 | locus YOR001W, strain rrp6, stronger effect = lower value 1.01 | locus YOR061W, strain CKA2, stronger effect = lower value 1.02 | locus YOR069W, strain VPS5, stronger effect = lower value 1 | locus YOR070C, strain gyp1, stronger effect = lower value 1.01 | locus YOR080W, strain dia2, stronger effect = lower value 1.02 | locus YOR083W, strain WHI5, stronger effect = lower value 0.985 | locus YOR106W, strain vam3, stronger effect = lower value 0.992 | locus YOR136W, strain idh2, stronger effect = lower value 1.05 | locus YOR144C, strain elg1, stronger effect = lower value 1.02 | locus YOR184W, strain ser1, stronger effect = lower value 1.04 | locus YOR231W, strain MKK1, stronger effect = lower value 1.05 | locus YOR265W, strain rbl2, stronger effect = lower value 1.01 | locus YOR270C, strain vph1, stronger effect = lower value 1.02 | locus YOR290C, strain snf2, stronger effect = lower value 0.998 | locus YOR316C, strain cot1, stronger effect = lower value 1.02 | locus YPL051W, strain arl3, stronger effect = lower value 0.998 | [15] 1.02 | locus YPL078C, strain atp4, stronger effect = lower value 0.988 | locus YPL106C, strain sse1, stronger effect = lower value 1.02 | locus YPL240C, strain hsp82, stronger effect = lower value 1.03 | [16] 1 | locus YPL256C, strain CLN2, stronger effect = lower value 1.02 | locus YPR119W, strain clb2, stronger effect = lower value 1.02 | locus YPR141C, strain kar3, stronger effect = lower value 1.03 | locus YPR163C, strain tif3, stronger effect = lower value 1.04 | locus YPR167C, strain met16, stronger effect = lower value 1.03 | strain wtn01, stronger effect = lower value 1.03
